Five compounds from PubChem BioAssay (NCI) can be followed below.

About 83,000 compounds went through this panel and 20% of them were active in at least one assay; those are over-represented in the sample as a whole.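 Single-dose data. Exposure time 48 hours. Values below 10 considered active.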 Values without a mark were called inactive. Active and inactive are the calls of the source.

For this experiment, the system named is HL-60(TB) leukemia. The experiment is described as follows: NCI-60 one-dose screen, 48 h (100 = growth as untreated, 0 = no growth, -100 = all killed). The following applies: 10 µM unless noted.
For `N#Cc1c(-c2cccc(Cl)c2)cc(-c2cccnc2)[nH]c1=O`, the growth is 66.9%. The same measure for `COc1ccc(CCN2C(=O)/C(=C/c3ccc(C4Oc5ccccc5C5CC(c6ccccc6)=NN54)cc3)SC2=S)cc1` (stereo not given): 97.7%; for `CN1/C(=C\C(I)C(I)C2=[N+](C)c3ccccc3C2(C)C)C(C)(C)c2ccccc21` (stereo not given): -20.1% (active); for `COc1cccc(/C=C2\COc3ccc(O)c(O)c3C2=O)c1`: -20% (active). `O=c1c(-c2ccc3c(c2)OCO3)coc2c(CO)c(O)ccc12`: the growth was -46.9% (active).
